Compound activity (PubChem)
Shown are actives, neighbours in structure and some others; about 2% of the full set was active somewhere.
Arbovirus inh: antivirals against arbovirus infection, primary screen, cell-based, full library, 10K replicate subset; AID 1251, 2008; arbovirus infection cell-based antiviral screen; hit rate 0.37% among 200,000; inhibition, % at 10 µM; in the data active = inhibition above about 30%
Hsp70 activator: Hsp70 transcriptional activators, primary screen, cell-based, HeLa, Hsp70 promoter luciferase, luminescence, 10 µM. HeLa Hsp70 promoter luciferase reporter; scaled: vehicle 0, proteasome-inhibitor control 100%. activation, % at 10 µM. hit rate 0.04% among 200,000. AID 1203, 2008;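 active = activation above the mean across all tested compounds plus 3 SD, cutoff set per campaign, cut at about 5.5% in these data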;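 note: 100% = MG132 at 30 µM as the positive control and 0% = DMSO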
Wee1 stabilizer: Wee1 degradation inhibitors, primary screen, cell-based, HeLa, Wee1K328M-luciferase, luminescence; reporter increase, % at 5 µM; HeLa Luc-Wee1K328M stability; 100% = proteasome inhibitor MG132 effect; hit rate 1.2% among 220,000; Wee1-like protein kinase (Homo sapiens), P30291;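 active = activation above the mean of all tested compounds plus 3 SD, set per screening run, cut at about 8.8% in these data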;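 note: cells exposed to compound for 20 h before luminescence read; 0% = DMSO alone and 100% = MG132 at 30 µM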
Target sequence (P30291 whole entry K328M): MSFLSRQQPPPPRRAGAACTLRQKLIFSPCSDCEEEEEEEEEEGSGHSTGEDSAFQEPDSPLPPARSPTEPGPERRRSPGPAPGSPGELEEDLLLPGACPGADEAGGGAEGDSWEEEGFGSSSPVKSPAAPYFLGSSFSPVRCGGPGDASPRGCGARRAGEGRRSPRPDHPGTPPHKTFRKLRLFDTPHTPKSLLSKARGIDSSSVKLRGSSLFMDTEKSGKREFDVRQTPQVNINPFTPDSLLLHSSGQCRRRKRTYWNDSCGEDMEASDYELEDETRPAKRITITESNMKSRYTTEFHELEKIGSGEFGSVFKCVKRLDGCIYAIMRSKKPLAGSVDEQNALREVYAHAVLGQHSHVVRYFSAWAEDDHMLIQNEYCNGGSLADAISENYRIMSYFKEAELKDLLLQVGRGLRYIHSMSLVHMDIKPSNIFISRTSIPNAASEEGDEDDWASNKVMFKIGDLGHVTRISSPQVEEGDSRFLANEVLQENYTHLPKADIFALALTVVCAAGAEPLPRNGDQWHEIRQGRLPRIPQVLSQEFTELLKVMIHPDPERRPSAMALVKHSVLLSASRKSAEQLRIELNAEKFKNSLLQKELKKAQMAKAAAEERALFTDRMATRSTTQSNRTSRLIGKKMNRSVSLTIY
Efa HMGR inh: inhibitors of E. faecalis class II HMGR, primary screen, biochemical, Enterococcus faecalis. HMG-CoA reductase (Enterococcus faecalis, mvaE). purified E. faecalis HMGR, NADPH absorbance 340 nm kinetic. inhibition, % at 10 µM. hit rate 0.41% among 190,000. AID 1066, 2008;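 active = inhibition above a set limit, the median over all tested compounds plus 3 SD, cut at about 9.5% in these data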;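 note: enzyme runs in reverse so mevalonate oxidation gives rising NADPH absorbance; 0% = complete reaction with DMSO and 100% = background rate lacking mevalonate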
PKD1 inh: inhibitors of human PKD1 kinase, biochemical, fluorescence polarization; Serine/threonine-protein kinase D1 (Homo sapiens), Q15139; PKD1 kinase fluorescence polarization assay; inhibition, % (no concentration beside the values); hit rate 0.056% among 200,000; in the data active = inhibition above about 50%
Numbers without * were called inactive.

CCOC(=O)NNC(=S)Nc1c(C)n(C)n(-c2ccccc2)c1=O was read as Wee1 stabilizer -2.
Screening Cc1ccc(-n2c(O)c(C=NCc3ccccn3)c3ccccc3c2=O)cc1C returned Arbovirus inh -19, Hsp70 activator 0, Wee1 stabilizer 0, Efa HMGR inh -9 and PKD1 inh -8.
COc1cccc(/C=N/NC(=O)CO/N=C(\C)c2cccs2)c1OC was read as Arbovirus inh -1, Hsp70 activator 0, Wee1 stabilizer 10*, Efa HMGR inh -2 and PKD1 inh 0.
Screening COc1ccc(Cn2c(C)c(C)c(C#N)c2NC(=O)Nc2cccc(Cl)c2)cc1 returned Arbovirus inh 79*, Hsp70 activator 0, Wee1 stabilizer -2, Efa HMGR inh -1 and PKD1 inh -1.
For COc1ccc(NC(=O)C(c2cc3c(cc2[N+](=O)[O-])OCO3)N(C)c2ccccc2)cc1 (configuration not stated) the results were Arbovirus inh -4, Hsp70 activator 0, Wee1 stabilizer -2, Efa HMGR inh -2 and PKD1 inh -20.
`COc1ccc(N2CCN(C(=O)c3ccc(NS(=O)(=O)c4cccs4)cc3)CC2)cc1` gave Arbovirus inh 3, Hsp70 activator 0, Wee1 stabilizer 9.0*, Efa HMGR inh -3 and PKD1 inh -8.
Screening Oc1ccc(-c2n[nH]c(=S)n2-c2ccc3c(c2)OCCO3)c(O)c1 returned Arbovirus inh 33*, Hsp70 activator 0, Wee1 stabilizer 0, Efa HMGR inh -3 and PKD1 inh -2.
Screening Cc1ccc(CN2CCN(CC(=O)N/N=C/c3ccccc3F)CC2)cc1 returned Wee1 stabilizer -1.
`Cc1cccc(C)c1Nc1nnc(SC/C(O)=C(\C#N)c2nc3ccccc3[nH]2)s1` gave Arbovirus inh 30*, Hsp70 activator 0, Wee1 stabilizer -1, Efa HMGR inh -8 and PKD1 inh 1.
`O=[N+]([O-])c1cccc(/C=N\N=C2c3ccccc3-c3ccccc32)c1O` gave Arbovirus inh 40*, Hsp70 activator 0, Wee1 stabilizer -4, Efa HMGR inh -9 and PKD1 inh -10.
Screening Cn1nnnc1NCc1c(F)cccc1Cl returned Arbovirus inh 5, Hsp70 activator 0, Wee1 stabilizer 10*, Efa HMGR inh -1 and PKD1 inh -10.
CCOC(=O)c1ccc2c(c1)[n+](CC)c(C)n2-c1ccccc1 was read as Arbovirus inh 6, Hsp70 activator 0, Wee1 stabilizer -4, Efa HMGR inh -7 and PKD1 inh -2.
`Nc1nonc1-n1nncc1-c1ccccc1` gave Arbovirus inh 0, Hsp70 activator 0, Wee1 stabilizer 1, Efa HMGR inh 11* and PKD1 inh -3.
Screening OCCCNC(=S)Nc1ccc(Br)cc1Cl returned Wee1 stabilizer 8.9*.
N#CC[n+]1cc(-c2ccc(Cl)cc2)n2c1CCC2 was read as Arbovirus inh 4, Hsp70 activator 0, Wee1 stabilizer 8.9*, Efa HMGR inh -2 and PKD1 inh -7.
COC(=O)C1=C(C)N(c2ccc(OC)c(OC)c2)C(=O)/C1=C\c1ccco1 was read as Arbovirus inh 1, Hsp70 activator 0, Wee1 stabilizer 8.9*, Efa HMGR inh 1 and PKD1 inh 6.
For COc1ccc(N2CCN(C(=O)c3ccc(NS(=O)(=O)c4ccc(F)cc4)cc3)CC2)cc1 the results were Arbovirus inh 14, Hsp70 activator 0, Wee1 stabilizer 4, Efa HMGR inh -3 and PKD1 inh 3.
Screening CCCC(=O)NC(=S)Nc1ccc(Cl)cn1 returned Arbovirus inh 4, Hsp70 activator 0, Wee1 stabilizer 5, Efa HMGR inh 29* and PKD1 inh -4.
Cc1ccc(S(=O)(=O)c2nc(S(C)(=O)=O)sc2NCC2CCCO2)cc1 (configuration not stated) was read as Arbovirus inh 6, Hsp70 activator 0, Wee1 stabilizer 5, Efa HMGR inh -5 and PKD1 inh -8.
Screening CN(C)C(=O)COC(=O)c1ccccc1Nc1ccc(SC(F)F)cc1 returned Arbovirus inh 33*, Hsp70 activator 0, Wee1 stabilizer -1, Efa HMGR inh -7 and PKD1 inh -7.
Screening CCN(CC)C(=S)SCC(=O)NC12CC3CC(CC(C3)C1)C2 returned Arbovirus inh -1, Hsp70 activator 0, Wee1 stabilizer 0, Efa HMGR inh -1 and PKD1 inh 5.
C=CCNC(=O)c1onc(CSc2cccc(OC)c2)c1C(=O)O was read as Arbovirus inh -2, Hsp70 activator 0, Wee1 stabilizer -3, Efa HMGR inh -1 and PKD1 inh -12.
`CCCCNCc1nc2ccccc2c(=O)[nH]1` gave Arbovirus inh 15, Hsp70 activator 0, Wee1 stabilizer 8.9*, Efa HMGR inh -2 and PKD1 inh 0.
`Cc1cc(C)n(-c2ccc(C(=O)Nc3ccccc3N3CCOCC3)cc2)n1` gave Arbovirus inh 1, Hsp70 activator 0, Wee1 stabilizer 7, Efa HMGR inh 0 and PKD1 inh 10.
CCOc1ccc(C(=O)Nc2cc(NC(=O)c3ccc(OCC)c(Cl)c3)cc(C(=O)O)c2)cc1Cl was read as Arbovirus inh 88*, Hsp70 activator 0, Wee1 stabilizer 0, Efa HMGR inh -2 and PKD1 inh 1.
Screening COc1ccc(/C=C(/Sc2nnc(-c3ccc(Cl)cc3)o2)C(=O)O)cc1 returned Arbovirus inh -5, Hsp70 activator 0, Wee1 stabilizer -2, Efa HMGR inh 0 and PKD1 inh 2.
`N#CCN1C(=O)C2CCCN2c2ccc(S(=O)(=O)N3CCOCC3)cc21` (configuration not stated) gave Arbovirus inh 12, Hsp70 activator 0, Wee1 stabilizer 2, Efa HMGR inh 0 and PKD1 inh 0.
`Cc1cc(=O)oc2cc(N3C(=O)CC(Cc4ccccc4)C3=O)ccc12` (configuration not stated) gave Arbovirus inh 3, Hsp70 activator 0, Wee1 stabilizer 4, Efa HMGR inh -2 and PKD1 inh -6.
Screening Cc1ccc2nc(N3C(=O)C(O)=C(C(=O)c4cc5ccccc5o4)C3c3cccs3)sc2c1 (configuration not stated) returned Arbovirus inh 32*, Hsp70 activator 0, Wee1 stabilizer 3, Efa HMGR inh 1 and PKD1 inh -4.
Screening Cc1ccc(S(=O)(=O)NCC(=O)N(c2ccccc2)C(C(=O)NCc2ccccc2)c2ccco2)cc1 (configuration not stated) returned Arbovirus inh -10, Hsp70 activator 0, Wee1 stabilizer 1, Efa HMGR inh -3 and PKD1 inh 3.
